Reference: the supplement of paper PMC9399229
Counter-ions that a name gives are not always drawn. ± gives the standard deviation of the averaged measurements. Whole data set: some 1,900 compounds, median “relative cell viability (CellTiter-Glo), compound alone” near 1, cut for the lowest 2% near 0.16. This is one part of a sample in which the lowest values are shown more often than they occur.

Each compound was assayed on Hep3B (assay: relative cell viability (CellTiter-Glo), compound alone (fraction); higher = more viable cells (less growth inhibition)). Details: cabozantinib 0 µM; 4 days.

| SMILES | relative cell viability |
| --- | --- |
| CCCCc1nc2cc(/C=C/C(=O)NO)ccc2n1CCN(CC)CC [Pracinostat (SB939)] | 0.155 ± 0.046 |
| Cc1ccc(S(=O)(=O)c2ccc([N+](=O)[O-])o2)cc1 | 0.2656 ± 0.0026 |
| O=[N+]([O-])c1cn2c(n1)OC[C@@H](OCc1ccc(OC(F)(F)F)cc1)C2 | 1.05 ± 0.064 |
| COC(=O)CC[C@H](NC(=O)[C@H](CC(=O)OC)NC(=O)OCc1ccccc1)C(=O)N[C@H](C(=O)N[C@@H](CC(=O)OC)C(=O)CF)C(C)C | 1.25 ± 0.12 |
| CC(C)(Cc1ccc2ccccc2c1)NC[C@@H](O)COc1cccc(Cl)c1C#N | 1.09 ± 0.051 |
| O=C(NCC1(c2nc(-c3ccccc3)cs2)CCOCC1)c1cccc(-c2noc(C(F)(F)F)n2)c1 | 1.1 ± 0.12 |
| Clc1ccc(NN=C(c2ccccc2)c2ccccn2)nc1 | 0.0829 ± 0.0081 |
| O=C(Nc1cccc(Cl)c1)c1ccccn1 | 0.9222 ± 0.0036 |
| COc1ccc(CCc2nc3cc(-c4c(C)noc4C)ccc3n2C[C@H](C)N2CCOCC2)cc1Cl | 0.925 ± 0.092 |
| CNC(=O)[C@H](Cc1c[nH]c2ccccc12)NC(=O)[C@@H](CC(=O)NO)CC(C)C [Ilomastat (GM6001, Galardin)] | 1.05 ± 0.021 |
| Cc1ccc(NC(=O)c2ccc(CN3CC[C@H](N(C)C)C3)c(C(F)(F)F)c2)cc1Nc1nccc(-c2cncnc2)n1 [Bafetinib (INNO-406)] | 1.13 ± 0.047 |
| CCCN1CCCC[C@H]1C(=O)Nc1c(C)cccc1C [Ropivacaine HCl] | 1.02 ± 0.075 |
| CC[C@@H](C)Nc1cc(C(=O)N[C@H]2C[C@H]3CC[C@@H](C2)N3c2ccc(C(=O)C3CC3)cn2)c(C)cc1C(N)=O | 0.213 ± 0.014 |
| O=C(O)Cn1nnc(-c2cc(N3CCC(Oc4cc(F)ccc4Br)CC3)no2)n1 | 1.05 ± 0.024 |
| CC(C)(C)c1cc(/C=C(\C#N)C(N)=S)cc(C(C)(C)C)c1O [Tyrphostin AG 879] | 1.04 ± 0.053 |
| FC(F)(F)Oc1ccc2nc(-c3ccc(OCCOCCOc4ccc(-c5nc6ccc(OC(F)(F)F)cc6[nH]5)nc4)cn3)[nH]c2c1 | 0.708 ± 0.0018 |
| O=C(O)CCCc1c[nH]c2ccccc12 [3-Indolebutyric acid (IBA)] | 1.11 ± 0.1 |
| OCc1c[nH]c2ccccc12 [Indole-3-carbinol] | 1.007 ± 0.0087 |
| O=C(/C=C/c1ccc(CN(CCO)CCc2c[nH]c3ccccc23)cc1)NO [LAQ824 (Dacinostat)] | 0.124 ± 0.015 |
| COc1cc(C(=O)N2CCC(N3CCN(C)CC3)CC2)ccc1Nc1ncc2c(n1)N(C)c1ccccc1C(=O)N2C | 1.02 ± 0.019 |

| SMILES | relative cell viability |
| --- | --- |
| Cc1cc(F)c(Nc2ncnc3cc(OCc4ccccc4)ccc23)cc1O | 1.17 ± 0.027 |
| CC(NC(=O)C(Cc1ccccc1)NC(=O)OCc1ccccc1)C(=O)CF (centres undefined) | 0.951 ± 0.043 |
| COC(=O)[C@H](Cc1ccccc1)NC(=O)[C@@H](N)CC(=O)O [Aspartame] | 1.09 ± 0.15 |
| CC(C)C[C@H](NC(=O)[C@H](CCc1ccccc1)NC(=O)CN1CCOCC1)C(=O)N[C@@H](Cc1ccccc1)C(=O)N[C@@H](CC(C)C)C(=O)[C@@]1(C)CO1 [Carfilzomib (PR-171)] | 0.193 ± 0.016 |
| COC[C@H](NC(=O)c1cnc(C)s1)C(=O)N[C@@H](COC)C(=O)N[C@@H](Cc1ccccc1)C(=O)[C@@]1(C)CO1 [Oprozomib (ONX 0912)] | 0.123 ± 0.005 |
| COc1ccc(C[C@H](NC(=O)[C@H](C)NC(=O)CN2CCOCC2)C(=O)N[C@@H](Cc2ccccc2)C(=O)[C@@]2(C)CO2)cc1 | 0.1525 ± 0.00028 |
| CC(C)C[C@H](NC(=O)[C@H](Cc1ccccc1)NC(=O)c1cnccn1)B(O)O [Bortezomib (PS-341)] | 0.329 ± 0.066 |
| CC(C)N(C[C@H]1O[C@@H](n2cnc3c(N)ncnc32)[C@H](O)[C@@H]1O)[C@H]1C[C@@H](CCc2nc3cc(C(C)(C)C)ccc3[nH]2)C1 | 1.12 ± 0.029 |
| C[C@H]1O[C@@H](O[C@H]2[C@@H](O)C[C@H](O[C@H]3[C@@H](O)C[C@H](O[C@H]4CC[C@@]5(C)[C@H](CC[C@@H]6[C@@H]5C[C@@H](O)[C@]5(C)[C@@H](C7=CC(=O)OC7)CC[C@]65O)C4)O[C@@H]3C)O[C@@H]2C)C[C@H](O)[C@@H]1O [Digoxin] | 0.0999 ± 0.0026 |
| C[C@H]1Oc2cc(cnc2N)-c2c(nn(C)c2C#N)CN(C)C(=O)c2ccc(F)cc21 | 1.12 ± 0.049 |
| Cn1cc(C2=C(c3cn(CCCSC(=N)N)c4ccccc34)C(=O)NC2=O)c2ccccc21 [Ro 31-8220 Mesylate] | 1.05 ± 0.1 |
| C/C(=N\NC(=O)c1cccc(S(=O)(=O)N2CCOCC2)c1)c1cc(Cl)ccc1O | 1.08 ± 0.014 |
| COc1ccc(S(=O)(=O)N(C(C)=O)c2ccccc2/C=C/c2cc[n+]([O-])cc2)cc1 | 0.855 ± 0.05 |
| NC[C@@](O)(c1ccc(Cl)cc1)c1ccc(-c2cn[nH]c2)cc1 | 0.23 ± 0.029 |
| COc1c(C)cnc(Cn2cnc3c(Cl)nc(N)nc32)c1C | 0.19 ± 0.017 |
| O=C(Cc1cccc(OC(F)(F)F)c1)Nc1ccc(CCCCc2nnc(NC(=O)Cc3ccccn3)s2)nn1 | 1.04 ± 0.35 |
| O=C1NC(=O)C(c2cnc3ccccn23)=C1c1cn2c3c(cc(F)cc13)CN(C(=O)N1CCCCC1)CC2 | 1.28 ± 0.1 |
| COc1ccccc1S(=O)(=O)Nc1ccc2c(c1)CN(C)C(=O)N2 | 0.881 ± 0.091 |
| Cc1ncc(CCCN(C)C)cc1Nc1ncc2c(n1)-c1ccc(C(F)(F)F)cc1NC(=S)C2 | 0.81 ± 0.023 |
